# Inconclusive results are not listed. A call without a number means that no potency is given here. Unmarked numbers belong to inactive results. Activity calls are given as the source filed them. Calls come from the whole dose curve; as a rule, active = well fitted curve in the direction sought with a large enough effect; inconclusive = small, poorly fitted or top-dose-only effect, or another doubt; inactive = no such curve, though single readings can be large; an effect the other way counts as inactive or inconclusive.
# Key:
# [1] = target: Aldehyde dehydrogenase, mitochondrial (Homo sapiens) (UniProt P05091); experiment: qHTS for Inhibitors of the Aldehyde Dehydrogenase Family (ALDH2) Primary screen (AID 2061308); note: nearly all actives have a fitted effect of over 55% in size
# [2] = target: Retinaldehyde dehydrogenase 3 (Homo sapiens) (UniProt P47895); experiment: qHTS for Inhibitors of the Aldehyde Dehydrogenase Family (ALDH1A3) Primary screen (AID 2061315)
# [3] = target: Retinaldehyde dehydrogenase 3 (Homo sapiens) (UniProt P47895); experiment: qHTS for Inhibitors of the Aldehyde Dehydrogenase Family (ALDH1A3) Validation screen (AID 2061312); note: nearly all actives have a fitted effect of over 45% in size
# [4] = BET inhibitor-based combinations targeting novel dependencies in MECOM-rearranged (r) AML: SET-2 cell line (AID 2202231); conditions: SET-2 AML cells viability, CellTiter-Glo luminescence, 48 h; viability: hits give low values, concentration not given here; note: potency is the fitted concentration of half-maximal effect; nearly all actives have a fitted effect of over 35% in size
# Method in brief: (§1)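 500 cells/well; 11-pt dose curve; 48 h, standard incubator; CellTiter-Glo luminescence after 15 min RT; DMSO/empty-well normalization; AUC plus Z-AUC (mean-centered within each line).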
# [5] = BET inhibitor-based combinations targeting novel dependencies in MECOM-rearranged (r) AML: OCI-AML3 cell line (AID 2202232); conditions: Potency: OCI-AML3 viability; note: potency is the fitted concentration of half-maximal effect; nearly all actives have a fitted effect of over 35% in size
# Method in brief: as §1
# [6] = BET inhibitor-based combinations targeting novel dependencies in MECOM-rearranged (r) AML: MV-4-11 cell line (AID 2202233); note: potency is the fitted concentration of half-maximal effect; nearly all actives have a fitted effect of over 45% in size
# Method in brief: (§2)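 Cells were plated at 500 per well and exposed to each drug across an 11-point dose range for 48 hr at standard incubator conditions. Viability was read by CellTiter-Glo luminescence, and activity was expressed as AUC and per-cell-line Z-transformed AUC.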
# [7] = BET inhibitor-based combinations targeting novel dependencies in MECOM-rearranged (r) AML: HNT-34 cell line (AID 2202234); note: potency is the fitted concentration of half-maximal effect; nearly all actives have a fitted effect of over 35% in size
# Method in brief: as §2
# [8] = BET inhibitor-based combinations targeting novel dependencies in MECOM-rearranged (r) AML: UCSD-AML1 cell line (AID 2202235); note: nearly all actives have a fitted effect of over 40% in size; note: potency is the fitted concentration of half-maximal effect
# Method in brief: as §2
# [9] = BET inhibitor-based combinations targeting novel dependencies in MECOM-rearranged (r) AML: AML-194 cell line (AID 2202237; note: nearly all actives have a fitted effect of over 40% in size; note: potency is the fitted concentration of half-maximal effect)
# Method in brief: as §1
# [10] = BET inhibitor-based combinations targeting novel dependencies in MECOM-rearranged (r) AML: AML-191 cell line (AID 2202236; note: nearly all actives have a fitted effect of over 35% in size)
# Method in brief: as §1
smiles,measurement,setting,value
COc1ccc(/C=C/C(=O)O[C@@H]2[C@@H](OC(C)=O)[C@@H](OC(C)=O)[C@H](O[C@H]3[C@@H]4C=CO[C@@H](O[C@@H]5O[C@H](CO)[C@@H](O)[C@H](O)[C@H]5O)[C@@H]4[C@@]4(CO)O[C@@H]34)O[C@H]2C)cc1,Potency,[1],inactive
same,Potency,[2],inactive
Cc1occc(=O)c1O[C@@H]1O[C@H](CO[C@@H]2OC[C@](O)(CO)[C@H]2O)[C@@H](O)[C@H](O)[C@H]1O,Potency,[1],inactive
same,Potency,[2],inactive
CC(=O)OC/C(=C/C(=O)O)CC[C@@H]1C(C=O)=CC[C@@H]2C(C)(C)CCC[C@@]12C,Potency,[1],inactive
same,Potency,[2],inactive
CC1(C(=O)O)CCCC2(C)C3=CCC4CC3(CCC12)CC4CO (configuration not stated),Potency,[1],inactive
same,Potency,[2],inactive
CC(C)=CCC[C@](C)(O[C@@H]1O[C@H](CO)[C@@H](O)[C@H](O)[C@H]1O)[C@H]1CC[C@]2(C)[C@@H]1[C@H](O)CC1[C@@]3(C)CC[C@H](O)C(C)(C)C3[C@@H](O[C@@H]3O[C@H](CO)[C@@H](O)[C@H](O)[C@H]3O[C@@H]3O[C@@H](C)[C@H](O)[C@@H](O)[C@H]3O)C[C@]12C (some centres not stated),Potency,[1],inactive
same,Potency,[2],inactive
CN(C)C1CCN(C(=O)c2ccc(NC(=O)Nc3nc(N4CCOCC4)nc(N4CCOCC4)n3)cc2)CC1,Potency,[1],inactive
same,Potency,[3],inactive
same,Potency,[2],inactive
same,Potency,[4],5250 nM (active)
same,Potency,[5],132 nM (active)
same,Potency,[6],105 nM (active)
same,Potency,[7],105 nM (active)
same,Potency,[8],296 nM (active)
same,Potency,[9],590 nM (active)
CC(=O)c1ccc2c(c1)C(O)C(C(C)(C)O)O2 (configuration not stated),Potency,[1],inactive
same,Potency,[2],inactive
C=C1CC2C3(C)C(O)CC(=O)C(C)(C)C3C(OC(C)=O)C(OC(C)=O)C2(C)C2C(=O)OC(C)(C(=O)OC)C(=O)C12C (configuration not stated),Potency,[1],inactive
same,Potency,[2],inactive
CC(/C=C/C1(O)C(C)(C)CC(O)CC1(C)O)OC1OC(CO)C(O)C(O)C1O (configuration not stated),Potency,[1],inactive
same,Potency,[2],inactive
CCOC(=O)C1=C(C)NC2=C(C(=O)CC(C)(C)C2)C1c1ccc(-c2ccccc2)cc1 (configuration not stated),Potency,[1],inactive
same,Potency,[3],inactive
same,Potency,[2],inactive
same,Potency,[5],13200 nM (active)
same,Potency,[8],inactive
same,Potency,[10],inactive
same,Potency,[9],inactive
CC(=O)N[C@H](Cc1c[nH]c2ccccc12)C(=O)OCc1cc(C(F)(F)F)cc(C(F)(F)F)c1,Potency,[1],inactive
same,Potency,[2],inactive
CC1CCC(=O)CC(SCC(O)C(=O)O)CCC(=O)O1 (configuration not stated),Potency,[1],inactive
same,Potency,[2],inactive
C=C1CO[C@@]2(O[C@H]3CC4C5CC=C6C[C@@H](O)C[C@@H](O[C@@H]7OC[C@H](O)[C@H](O[C@@H]8OC[C@@H](O)[C@H](O)[C@H]8O)[C@H]7O[C@@H]7O[C@@H](C)[C@H](OC(C)=O)[C@@H](OC(C)=O)[C@H]7OC(C)=O)[C@]6(C)C5CC[C@]4(C)[C@@H]3[C@@H]2C)[C@@H](O)[C@H]1OC1OC(C)C(O)C(O)C1O (some centres not stated),"activity change, negative = inhibition",[1],8.25% [at 11.2 µM]
same,"activity change, negative = inhibition",[2],-6.16% [at 11.2 µM]
CCC(C)/C=C(C)/C=C/C1=CC2=CC(=O)C3(C)OC(C)(O)C(C(=O)OC)C3C2=CO1 (configuration not stated),Potency,[1],inactive
same,Potency,[2],inactive
C/C(=C\C(=O)C[C@@]12C(=O)O[C@]3(C)CC[C@H]1C[C@H]23)C(N)=O,Potency,[1],inactive
same,Potency,[2],inactive
C/C=C1\[C@H](O[C@@H]2O[C@H](CO)[C@@H](O)[C@H](O)[C@H]2O)OC=C(C(=O)O)[C@H]1CC(=O)OCCc1ccc(O)cc1,Potency,[1],inactive
same,Potency,[2],inactive
CC1=C(C(=O)O)/C(=C\CO[C@@H]2O[C@H](CO)[C@@H](O)[C@H](O)[C@H]2O)C(OC(=O)/C=C/c2ccc(O)cc2)C1 (some centres not stated),Potency,[1],inactive
same,Potency,[2],inactive
C=C1CC/C=C(/CO)C(=O)C[C@@H]2[C@@H]1CC2(C)C,Potency,[1],inactive
same,Potency,[2],inactive
C[C@H](Oc1ccc(S(C)(=O)=O)cc1C(=O)N1CCN(c2ncc(C(F)(F)F)cc2F)CC1)C(F)(F)F,Potency,[1],inactive
same,Potency,[2],inactive
OCCc1ccc(O[C@@H]2O[C@H](CO)[C@@H](O)[C@H](O)[C@H]2O)cc1,Potency,[1],inactive
same,Potency,[2],inactive
COc1c2c(c(C)c3c1C(=O)OC3)OC1(C)CC(O)C34OC(OC)(OC3(C)C)C(O)CC4(C)C1C2 (configuration not stated),Potency,[1],inactive
same,Potency,[2],inactive
C=C1CC23CC1CCC2C12OC(=O)C(C)(C(O)C(O)C1O)C2C3C(=O)O (configuration not stated),Potency,[1],inactive
same,Potency,[2],inactive
C/C(=C\CCC(C)C1=CCC2(C)OC3=C(CC12)C(=O)C(O)CC3)CO (configuration not stated),Potency,[1],inactive
same,Potency,[2],inactive
CC(=O)OC1C[C@]2(C)C(O)CC(C)=C[C@H](OC(=O)c3ccc(O)cc3)C2[C@]1(O)C(C)C (some centres not stated),Potency,[1],inactive
same,Potency,[2],inactive
C=C1CC2C3(C)C=CC(=O)OC(C)(C)C3CC(OC(C)=O)C2(C)C2C(=O)OC(C)C(=O)C12C (configuration not stated),Potency,[1],inactive
same,Potency,[2],inactive

# Reference: PubChem BioAssay (NCATS)
